HMGR II inh = E. faecalis class II HMG-CoA reductase inhibition; inhibition, % at 10 µM; 190,000 tested, 0.41% active; AID 1066; purified E. faecalis HMGR, NADPH absorbance 340 nm kinetic;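 active means inhibition above a set limit, the median over all tested compounds plus 3 SD, cut at about 9.5% in these data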;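 further: enzyme runs in reverse so mevalonate oxidation gives rising NADPH absorbance; 0% = complete reaction with DMSO and 100% = background rate lacking mevalonate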
PKD1 inh = PKD1 (human) kinase inhibition. Q15139. PKD1 kinase fluorescence polarization assay. inhibition, % (no concentration beside the values). 200,000 tested, 0.056% active; in the data active means inhibition above about 50%
Wee1 degr inh = human Wee1 degradation inhibition, primary screen | reporter increase, % at 5 µM | AID 1321 | 220,000 tested, 1.2% active | HeLa Luc-Wee1K328M stability, luciferase luminescence; 100% = proteasome inhibitor MG132 effect | P30291;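 active means activation above the mean of all tested compounds plus 3 SD, set per screening run, cut at about 8.8% in these data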;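 further: cells exposed to compound for 20 h before luminescence read; 0% = DMSO alone and 100% = MG132 at 30 µM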
Target sequence (P30291 whole entry K328M): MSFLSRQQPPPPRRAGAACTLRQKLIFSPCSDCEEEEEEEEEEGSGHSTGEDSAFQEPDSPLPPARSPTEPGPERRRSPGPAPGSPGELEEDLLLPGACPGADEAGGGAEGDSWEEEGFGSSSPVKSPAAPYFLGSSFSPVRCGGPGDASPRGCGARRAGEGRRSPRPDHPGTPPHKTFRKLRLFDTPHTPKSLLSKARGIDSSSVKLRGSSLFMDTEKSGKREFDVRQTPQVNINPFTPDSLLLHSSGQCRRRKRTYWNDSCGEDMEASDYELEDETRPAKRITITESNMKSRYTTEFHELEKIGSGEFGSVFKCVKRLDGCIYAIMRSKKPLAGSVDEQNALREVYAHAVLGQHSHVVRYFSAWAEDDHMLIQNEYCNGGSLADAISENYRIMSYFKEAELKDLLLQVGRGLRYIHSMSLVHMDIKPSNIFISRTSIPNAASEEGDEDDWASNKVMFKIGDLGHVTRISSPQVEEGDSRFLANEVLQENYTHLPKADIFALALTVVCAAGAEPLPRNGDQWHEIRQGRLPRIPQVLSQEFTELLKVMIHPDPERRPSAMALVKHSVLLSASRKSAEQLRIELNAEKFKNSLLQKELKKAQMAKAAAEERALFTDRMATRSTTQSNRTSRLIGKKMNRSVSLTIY
Hsp70 activator = Hsp70 transcriptional activation, primary screen | activation, % at 10 µM | 200,000 tested, 0.04% active | HeLa Hsp70 promoter luciferase reporter, luminescence; scaled: vehicle 0, proteasome-inhibitor control 100%;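 active means activation above the mean across all tested compounds plus 3 SD, cutoff set per campaign, cut at about 5.5% in these data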;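 further: 100% = MG132 at 30 µM as the positive control and 0% = DMSO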
Arbovirus anti = arbovirus infection inhibition. arbovirus infection cell-based antiviral screen. inhibition, % at 10 µM. 200,000 tested, 0.37% active. AID 1251; in the data active means inhibition above about 30%
An asterisk follows results filed as active; x = no result given. In the library only some 2% were active in any assay of this set; here they are far more common.

SMILES | HMGR II inh | PKD1 inh | Wee1 degr inh | Hsp70 activator | Arbovirus anti
Cc1ccc(S(=O)(=O)CCC(=O)Nc2ccc3nc(C)sc3c2)cc1 | -1 | -3 | 11* | 0 | 5
COc1ccc2[nH]c3c4c(ccc3c2c1)C(=O)C=CC4=O | x | x | 13.6* | x | x
CC(=O)Nc1ccccc1NC(=O)C/C(C)=N/NC(=O)c1ccncc1 | -2 | -3 | 9.3* | 0 | 7
CCOC(=O)c1cc(NC(=O)Nc2ccc(Br)cc2)c(C)nc1C | -1 | -5 | 8 | 0 | -10
O=C1CC(c2ccc(Br)cc2)NC(c2ccc(Br)cc2)C1c1ccccc1 (configuration not stated) | -3 | -7 | 0 | 0 | 45*
CCOC(=O)C(C)NC(=O)Cn1ncc2c(=O)oc3ccc(C)cc3c21 (configuration not stated) | x | x | -2 | x | x
Cc1cc(C)c(NC(=S)NC(=O)c2ccc(-c3ccccc3)cc2)c(C)c1 | -3 | -1 | 1 | 0 | 30*
CCc1ccc(NC(=O)CCc2nc3ccccc3[nH]2)cc1 | -4 | -4 | 9.5* | 0 | -6
O=C(N/N=C/c1coc2ccccc2c1=O)c1cn(-c2ccccc2)nc1-c1ccccc1 | -4 | -2 | 10.0* | 0 | 19
CCCCN(C(C)=O)c1c(N)n(CCC)c(=O)n(CC(=O)Nc2cc(Cl)cc(Cl)c2)c1=O | 2 | 9 | 12* | 0 | 0
CCCC(=O)Nc1sc(C(=O)Nc2cccc(N)c2)c(C)c1C(=O)OC | 17* | -5 | -2 | 0 | -32
CCC(=O)NC(=S)Nc1ccc(NC(=O)c2ccc([N+](=O)[O-])cc2Cl)cc1 | 0 | -3 | 0 | 0 | -10
O=[N+]([O-])c1ccc(-c2csc3[n+]2CCS3)cc1 | 4 | 0 | 0 | 0 | -8
O=C(Nc1scc(-c2ccccc2)c1C(=O)O)c1ccco1 | -4 | -10 | -4 | -1 | 42*
O=C(Nc1ccc(C(=O)O)cc1)/C(=C\C=C\c1ccccc1)NC(=O)c1ccc(Br)cc1 | 0 | -2 | -2 | -1 | 7
CNC(=S)/N=C/NOCc1c(Cl)cccc1Cl | 1 | -4 | -3 | 0 | -23
COc1ccc(NC(=O)N(Cc2cc3cc(OC)ccc3[nH]c2=O)CC2CCCO2)cc1 (configuration not stated) | -3 | -12 | 1 | 0 | -17
CCOc1cc(C(=O)N/N=C(\C)Cc2ccc(OC)cc2)cc(OCC)c1OCC | -1 | -8 | 1 | 0 | -8
COc1ccc(OC)c(NC(=O)C2COc3ccccc3O2)c1 (configuration not stated) | -2 | 11 | 0 | 0 | 15
COc1ccc(-n2ncc(C(=O)N3CCN(c4ccc(F)cc4)CC3)c2C)cc1 | x | x | 4 | x | x
CCSc1nc2c(sc3nc(C)cc(C)c32)c(=O)[nH]1 | 0 | -9 | -1 | 0 | 37*
COCCCNC(=O)c1cc(C(=O)c2ccccc2Br)c[nH]1 | -8 | -10 | -3 | 0 | -4
COc1ccccc1NC(=O)C1=C(C)NC(=O)NC1c1ccccc1[N+](=O)[O-] (configuration not stated) | 11* | 5 | -2 | 0 | 12
COc1cc(N=C(N)N=C(N)N)cc(OC)c1 | 1 | 0 | 3 | 0 | 3
O=C(O)/C=C/C(=O)N(Cc1ccccc1)Cc1ccco1 | -3 | -4 | 4 | 0 | -6
SMILES | HMGR II inh | PKD1 inh | Wee1 degr inh | Hsp70 activator | Arbovirus anti
COc1cc(CC(=O)Nc2ccccc2N2CCCCC2)cc(OC)c1OC | 3 | 6 | 9.4* | 0 | 11
CC(=O)Nc1ccc(S(=O)(=O)Nc2ccc(S(=O)(=O)N3CCCC3)cc2)cc1 | 0 | -8 | 9.2* | -1 | 11
COc1ccc(F)cc1C(=O)C1CCCN(C(=O)CSc2ccccn2)C1 (configuration not stated) | 3 | -8 | -1 | 0 | 35*
Cc1cc(C)[n+]2[nH]c(N)c(N=Nc3ccccc3)c2n1 | x | x | 0 | x | x
COc1ccccc1NC(=O)c1c(Nc2ccccc2C)sc(C(=O)Nc2cccc(Cl)c2)c1N | -1 | -15 | 2 | 0 | -21
CC(=O)Nc1ccc(S(=O)(=O)N2CCN(C)CC2)cc1 | -8 | -6 | -1 | 0 | 1
COc1ccc(C(=O)N[C@H](C(=O)Nc2nc3ccccc3[nH]2)C(C)C)cc1 | -8 | -7 | 9.0* | 2 | -6
C/C(CC(=O)NC1CCCCC1)=N\NC(=O)COc1ccc(C)cc1Br | 28* | -2 | 1 | 0 | 1
CN1CCN(CCCC(=O)c2ccc(C3CCCC3)cc2)CC1 | 1 | 2 | 2 | 0 | -35
CCc1ccc2[nH]c(=O)c(CN(CCN3CCOCC3)C(=O)Nc3ccccc3F)cc2c1 | -4 | 1 | -3 | 0 | -11
Cn1c(=O)cc(SCC(=O)NCCC2=CCCCC2)c2ccccc21 | 0 | 3 | 2 | 0 | 1
COc1ccc(-c2nc(C3CCCCC3)no2)cc1OC | -4 | 0 | -4 | 0 | 35*
COC(=O)c1c(-c2ccccc2)csc1N1C(=O)Nc2ccccc2N1O | -6 | -6 | -1 | 0 | 36*
O=C(/C=C/c1cccs1)Nc1scc(-c2ccccc2)c1C(=O)O | 1 | -1 | 2 | 0 | 74*
O=C(CC(=O)NC1CCCCC1)N/N=C/c1cccc2ccccc12 | -1 | -2 | -3 | 0 | -26
COc1ccccc1NC(C#N)c1ccccc1OCc1ccccc1 (configuration not stated) | 0 | -7 | 11* | 0 | -2
O=C(CNCc1cccs1)NC12CC3CC(CC(C3)C1)C2 | -11 | 6 | 2 | 0 | -4
O=C(CNCC1CCCCC1)Nc1ccccc1N1CCCCC1 | -2 | 1 | 0 | 0 | -21
CCC(C)(C)C1CCc2[nH]nc(C(=O)N/N=C(\C)c3ccco3)c2C1 (configuration not stated) | x | x | -1 | x | x
Cn1c(=O)[nH]c(=O)c2c1nc(N1CCCC1)n2CCSc1nc2ccccc2[nH]1 | -5 | -4 | -1 | 0 | 10
Cc1ccc(N/C(C(Cl)=C(Cl)Cl)=C(/Cl)[N+](=O)[O-])c(C)c1 | -2 | 10 | 0 | 0 | 3
O=C(N/N=C/c1c(Cl)cccc1Cl)c1n[nH]c2c1CCCC2 | -1 | -4 | 10.0* | 0 | 2
CCC(Sc1ccc2nnc(-c3cccnc3)n2n1)C(=O)O (configuration not stated) | -4 | -6 | 4 | 0 | 10
C=C(C)c1cccc(C(C)(C)NC(=O)N(Cc2ccccc2)Cc2ccco2)c1 | 1 | 3 | 16* | 0 | -7
CC(=O)c1ccc(Nc2cc(C)nc3c(C)cccc23)cc1 | -4 | -6 | 10* | 0 | -22
Cn1c(=O)[nH]c(=O)c2c1nc(N1CCCCCC1)n2CCSc1nc2ccccc2[nH]1 | -2 | -5 | 11* | 0 | 2
O=C(NNC(=O)c1cccs1)c1ccc([N+](=O)[O-])cc1 | -4 | -5 | 4 | 0 | 35*

Bioassay records: PubChem, several laboratories
